Records with an inconclusive call do not appear. Entries that show only a call come without a potency. The source made the active and inactive calls. Calls follow the shape of the dose curve; as a rule, active = well fitted inhibition curve with a large enough effect; inconclusive = small, poorly fitted or top-dose-only effect; inactive = flat fitted curve, though single readings scatter.
Each molecule was assayed on ICS (assay: qHTS profiling for inhibitors of Plasmodium falciparum proliferation (AID 504749; also: nearly all actives have a fitted effect of over 60% in size)). Settings: P. falciparum in erythrocytes, SYBR Green DNA, 72 h; series mostly up to 12.8 µM.
Summary of the method: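 Readout was DNA-dye fluorescence from lysed cultures, ex 485/em 535 nm. Parasitized red cells had grown 72 h with compound; data scaled between 0.29 uM artemisinin and DMSO wells and corrected using vehicle-only plates.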
Potency is read from the fitted curve at half-maximal effect.

| SMILES | Potency |
| --- | --- |
| CC(=O)N[C@H](CC(C)C)C(=O)O | inactive |
| CC(C)C1CCC(C(=O)NC(Cc2ccccc2)C(=O)O)CC1 (stereo not drawn) | inactive |
| COc1ccc2cc(C(C)CO)ccc2c1 (stereo not drawn) | inactive |
| COc1ccc2cc1Oc1ccc(cc1)CC1c3c(cc4c(c3Oc3cc5c(cc3OC)CCN(C)C5C2)OCO4)CCN1C (stereo not drawn) | 2.82 µM (active) |
| CNC1C(OC2C(O[C@@H]3C(O)C(O)[C@@H](N=C(N)N)C(O)C3N=C(N)N)OC(C)[C@@]2(O)CO)OC(CO)C(O)C1O (stereo partly drawn) | inactive |
| CC1C2CCC3C4CC=C5CC(N(C)C)CC[C@@]5(C)C4CC[C@@]32CN1C (stereo partly drawn) | inactive |
| C[C@]12C=CC(=O)C=C1CCC1C2C(O)C[C@]2(C)C1CC[C@]2(O)C(=O)CO (stereo partly drawn) | inactive |
| CN(C)CCc1c[nH]c2ccc(CC3COC(=O)N3)cc12 (stereo not drawn) | inactive |
| NCC1CCC(N)C(O[C@@H]2C(O)[C@H](O[C@H]3OC(CO)C(O)C(N)C3O)[C@@H](N)C[C@H]2N)O1 (stereo partly drawn) | inactive |
| OCC1O[C@H](OC2C(CO)O[C@@](O)(CO)C2O)C(O)C(O)C1O (stereo partly drawn) | inactive |
| CC1(C)OC2CO[C@]3(COS(N)(=O)=O)OC(C)(C)OC3C2O1 (stereo partly drawn) | inactive |
| CN(C)CCCOC1C(C(O)CO)OC2OC(C)(C)O[C@@H]21 (stereo partly drawn) | inactive |
| COc1cc(C2c3cc4c(cc3C(O[C@@H]3OC5COC(c6cccs6)OC5C(O)C3O)C3COC(=O)C23)OCO4)cc(OC)c1O (stereo partly drawn) | 1.26 µM (active) |

— PubChem BioAssay (NCATS)
